AGP1-GFP MLPCN – yeast TOR pathway AGP1-GFP modulation; S. cerevisiae AGP1-GFP multiplex flow cytometry, 3 h; GFP as percent of DMSO wells; 320,000 compounds, 0.02% hits; GFP response vs DMSO, % at 10 µM;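 active = GFP response relative to DMSO above a set limit, near screen average plus 3 SD, cut at about 150% in these data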;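 note: median GFP channel fluorescence of the gated AGP1 strain per well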
LAP4 TOR yeast – modulators of TOR pathway LAP4-GFP in S. cerevisiae | S. cerevisiae LAP4-GFP multiplex, flow cytometry GFP, 3 h; median GFP as percent of DMSO wells | GFP response vs DMSO, % at 10 µM | 320,000 compounds, 0.34% hits;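 active = GFP response vs DMSO above a set limit, about the screen mean plus 3 SD, cut at about 150% in these data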
RPL19A TOR yeast – yeast TOR pathway RPL19A-GFP modulation; percent response vs DMSO, % at 10 µM; AID 2025; S. cerevisiae RPL19A-GFP strain, flow cytometry, 3 h; active compounds read low; 330,000 compounds, 0.3% hits;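 active = percent response vs DMSO below 50%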;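 note: median channel GFP fluorescence of the barcoded RPL19A-GFP strain; lower means less RPL19A-GFP as with rapamycin TOR inhibition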
CIT2 TOR yeast – modulators of TOR pathway CIT2-GFP in S. cerevisiae; S. cerevisiae CIT2-GFP strain, flow cytometry, 3 h; 100 means same as DMSO wells; GFP response vs DMSO, % at 10 µM; 320,000 compounds, 0.065% hits; AID 2029;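 active = GFP response relative to DMSO above a set limit, near the screen mean plus 3 SD, cut at about 150% in these data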;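 note: ratio of well median GFP fluorescence to mean of DMSO wells on the plate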
MEP2 TOR yeast – alters MEP2-GFP fluorescence in TOR pathway yeast screen | AID 2016 | 330,000 compounds, 0.51% hits | S. cerevisiae MEP2-GFP strain, flow cytometry GFP, 3 h; 100% = DMSO control level | GFP response vs DMSO, % at 10 µM;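 active = GFP response versus DMSO above a set limit, roughly screen mean plus 3 SD, cut at about 180% in these data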;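 note: median GFP fluorescence of the barcode-gated MEP2-GFP cells per well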
LAP4 cherry2 – second confirmation of modulators of TOR reporter LAP4-GFP in yeast | shares compounds with LAP4 TOR yeast | S. cerevisiae LAP4-GFP strain, flow cytometry GFP, 3 h | GFP response vs DMSO, % at 10 µM | 590 compounds, 20% hits;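 active = GFP signal as percent of the solvent control above about 150%, meaning raised reporter expression, limit read from the data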
MEP2-GFP pick2 – second confirmation of modulators of TOR reporter MEP2-GFP in yeast | shares compounds with LAP4 TOR yeast | S. cerevisiae MEP2-GFP strain, flow cytometry GFP, 3 h | GFP response vs DMSO, % at 10 µM | 590 compounds, 10% hits | AID 2622;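 active = GFP signal above 150% of the solvent control wells, that is a rise of more than half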;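 note: median channel GFP fluorescence of all gated yeast cells per well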
RPL19A GFP CP2 – reconfirmed modulator of RPL19A-GFP TOR reporter in yeast; 590 compounds, 3% hits; GFP response vs DMSO, % at 10 µM; S. cerevisiae RPL19A-GFP strain, flow cytometry GFP, 3 h; active compounds read low; 100% means same as DMSO wells; shares compounds with LAP4 TOR yeast;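 active = under 65% GFP response relative to DMSO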;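 note: median GFP channel fluorescence per well over the all cells gate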
CIT2-GFP pick2 – second confirmation of modulators of TOR reporter CIT2-GFP in yeast; S. cerevisiae CIT2-GFP strain, flow cytometry GFP, 3 h; DMSO control wells read 100%; GFP response vs DMSO, % at 10 µM; shares compounds with LAP4 TOR yeast; 590 compounds, 8% hits;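 active = GFP response vs DMSO above about 150%, limit read from the data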;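 note: median green fluorescence per well over all gated yeast cells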
AGP1-GFP pick2 – second confirmation of modulators of TOR reporter AGP1-GFP in yeast. shares compounds with LAP4 TOR yeast. S. cerevisiae AGP1-GFP strain, flow cytometry GFP, 3 h. percent response vs DMSO, % at 10 µM. 590 tested, under 10 active. AID 2643;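 active = over 150 percent of DMSO response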;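 note: median GFP channel fluorescence over all cells without mother daughter split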
s288c autofluor – yeast s288c autofluorescence artifact, counter-screen. shares compounds with LAP4 TOR yeast. S. cerevisiae s288c, 520 nm autofluorescence, flow cytometry, 3 h; active compounds read high; zero means same as solvent-only cells. 610 tested, under 10 active. fluorescence change (kMESF span) at 33 µM. AID 2757;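 active = fluorescence span over the dose series, or activity score, above about 33, limit read from the data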
Yeast autofl DR – yeast s288c autofluorescence artifact in dose response; fluorescence change (span) at 33 µM; 110 tested, under 10 active; S. cerevisiae s288c parental, compound autofluorescence, flow cytometry, 3 h; shares compounds with LAP4 TOR yeast; AID 488829;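 active = fluorescence change span, or the activity score built from it, above 25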
TORC1 bypass – compounds blocking wildtype yeast growth but not TORC1 bypass cells; growth rating (0-3) at 30 µM; S. cerevisiae BY4741 spot growth rating, 48-72 h; active compounds read low; 120 tested, under 10 active; shares compounds with LAP4 TOR yeast;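 active = growth rating at most 1 for wild type yeast while the TORC1 bypass strain still grows fully, rated 3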
Hits are given with their value; – = inactive; · = no result shown. An excerpt weighted towards active compounds, which were near 0.92% of everything screened.

SMILES	AGP1-GFP MLPCN	LAP4 TOR yeast	RPL19A TOR yeast	CIT2 TOR yeast	MEP2 TOR yeast	s288c autofluor	others
CN(C)c1cc[n+](CC(=O)Nc2cccc([N+](=O)[O-])c2)cc1	–	–	–	–	–	·
CCOC(=O)CN1C(=O)CSc2ccc(S(=O)(=O)N3CCCC3)cc21	–	–	–	–	–	·
Cc1cc(-c2nnnn2-c2cc(Cl)cc(Cl)c2)no1	–	–	–	–	–	·
COC(CNC(=O)c1ccc2c3c(onc13)-c1ccccc1C2=O)OC	–	229.9	–	–	–	–
CCOc1ccccc1CN1CCN(Cc2ccc(C)o2)CC1CCO (stereo not given)	–	–	–	–	–	·
COC(=O)[C@]1(Cc2ccccc2)N[C@H](c2ccc(-c3ccc(F)cc3)cc2)[C@@H]2C(=O)N(C)C(=O)[C@@H]21	–	–	–	–	–	·
Oc1c(Br)cc(Br)cc1C=Nc1cccnc1	–	–	–	–	–	·	LAP4 cherry2=–;MEP2-GFP pick2=–;RPL19A GFP CP2=–;CIT2-GFP pick2=–;AGP1-GFP pick2=–
CCn1cc(C(=O)Nc2ccc(OC)c(S(=O)(=O)N3CCCCC3)c2)c(=O)c2ccc(C)nc21	–	158	–	–	175	·	LAP4 cherry2=–;MEP2-GFP pick2=–;RPL19A GFP CP2=–;CIT2-GFP pick2=–;AGP1-GFP pick2=–
COc1cc(N2C(=O)C=CC2=O)c(OC)cc1Cl	–	260	–	–	–	–
Cc1cc(-c2ccco2)c(C#N)c2nc3ccccc3n12	–	–	–	–	–	·	LAP4 cherry2=–;MEP2-GFP pick2=–;RPL19A GFP CP2=–;CIT2-GFP pick2=–;AGP1-GFP pick2=–
CCC(=O)Nc1ccc(NC(=O)c2cc3ccccc3o2)c(OC)c1	–	–	–	–	–	–
Cc1nc(Nc2nc3c(c(=O)[nH]2)CCC3)nc2ccccc12	–	–	–	–	–	·	LAP4 cherry2=–;MEP2-GFP pick2=–;RPL19A GFP CP2=–;CIT2-GFP pick2=–;AGP1-GFP pick2=–
Cc1cc(NC(=O)c2cccnc2Cl)ccc1NC(=O)c1cc2ccccc2o1	–	–	–	–	–	–
CCOc1cc(/C=N/NC(N)=O)ccc1OCC(=O)Nc1ccc(C)c(C)c1	–	–	–	–	–	·
CCOc1cc(C=C2C(=O)c3ccccc3C2=O)ccc1OCC(=O)Nc1ccc(C)cc1	–	–	–	–	–	–	LAP4 cherry2=–;MEP2-GFP pick2=–;RPL19A GFP CP2=–;CIT2-GFP pick2=–;AGP1-GFP pick2=–
O=[N+]([O-])c1cc(F)c2cccnc2c1O	–	184.6	–	–	–	–
CC(C)(C)n1nc(-c2ccc(F)cc2)c2c(N)ncnc21	–	178	48	–	–	–	LAP4 cherry2=–;MEP2-GFP pick2=–;RPL19A GFP CP2=48;CIT2-GFP pick2=–;AGP1-GFP pick2=–;Yeast autofl DR=–;TORC1 bypass=–
O=[N+]([O-])c1ccc(O)c(/C=N/n2c(CO)nc3ccccc32)c1	–	–	–	–	–	·
CCS(=O)(=O)c1cc([N+](=O)[O-])c(Sc2ccccc2NC(C)=O)s1	–	–	–	–	–	·
COc1ccccc1N=Cc1nc(-c2ccccc2)oc1OC(C)=O	–	–	–	–	–	–
CCOc1cc(/C=C2\SC(=NC)N(C)C2=O)cc(Cl)c1OC(C)=O	–	–	–	–	–	·

Source: PubChem
